The supplement of paper PMC11634586
Where a name gives a salt, the structure may show the parent alone.

System: NCI-H1688
Experiment: inhibition of cell viability relative to untreated control (fraction); higher = stronger growth inhibition, active = 0.5 or more
Details: 30 µM; 24 h
In short: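 After seeding at 3 × 10^3 cells/well in 96-well plates and a 24 h wait, NCI-H1688 small cell lung cancer cells received a natural compound library (TargetMol) at 30 µM for 24 h, kept at 37°C with 5% CO2. Triplicate readings of Cell Counting Kit-8 absorbance at 450 nm measured viability. Each value is the inhibition of cell viability as a fraction, derived from viability normalised to untreated cells.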

Structure (SMILES) | inhibition of cell viability
Cc1[nH]ccc2c1[nH]c1cc(=O)ccc12 [Harmol] | 0.664 (active)
NCCc1ccc(O)c(O)c1 [Dopamine hydrochloride] | 0.0465 (inactive)
C[C@]12CCC(=O)C=C1CC[C@@H]1[C@@H]2[C@@H](O)C[C@@]2(C)[C@H]1CC[C@]2(O)C(=O)CO [Hydrocortisone] | 0.0716 (inactive)
O=C(O)CCCCCCCC(=O)O [Azelaic acid] | 0.133 (inactive)
O=c1cc(-c2ccccc2)oc2ccccc12 [Flavone] | 0.149 (inactive)
C=C[C@H]1CN2CC[C@H]1C[C@H]2[C@H](O)c1ccnc2ccc(OC)cc12 [Quinine] | 0.162 (inactive)
C/C=C1\[C@H]2C=C(C)C[C@]1(N)c1ccc(=O)[nH]c1C2 [(-)-Huperzine A (HupA)] | 0.178 (inactive)
CC1(C)CC[C@]2(C(=O)O[C@@H]3O[C@H](CO[C@@H]4O[C@H](CO)[C@@H](O)[C@H](O)[C@H]4O)[C@@H](O)[C@H](O)[C@H]3O)CC[C@]3(C)C(=CC[C@@H]4[C@@]5(C)CC[C@H](O[C@@H]6OC[C@H](O)[C@H](O)[C@H]6O)[C@@](C)(CO)[C@@H]5CC[C@]43C)[C@@H]2C1 [Asperosaponin Ⅵ] | 0.0344 (inactive)
CC(C)=CCC/C(C)=C/CC/C(C)=C/CC/C(C)=C/CC1=C(C)C(=O)c2ccccc2C1=O [Menatetrenone] | -0.0024 (inactive)
C[N+](C)(C)CC(O)CC(=O)[O-] (stereo not drawn) [L(-)-Carnitine] | 0.123 (inactive)
COC(=O)[C@H]1[C@H]2C[C@@H]3c4[nH]c5cc(OC)ccc5c4CCN3C[C@H]2C[C@@H](OC(=O)c2cc(OC)c(OC)c(OC)c2)[C@@H]1OC [Reserpine] | 0.981 (active)
CC[C@H](/C=C/[C@@H](C)[C@H]1CC[C@H]2[C@@H]3CC=C4C[C@@H](O)CC[C@]4(C)[C@H]3CC[C@]12C)C(C)C [Stigmasterol] | -0.0217 (inactive)
C=C1C(=O)O[C@@H]2C[C@@]3(C)CCCC(=C)[C@@H]3C[C@H]12 [Isoalantolactone] | 0.867 (active)
O=C(O)CCCC[C@@H]1SC[C@@H]2NC(=O)N[C@@H]21 [D-Biotin] | -0.0414 (inactive)
C[C@@H]1O[C@@H](O[C@H]2C(=O)c3c(O)cc(O)cc3O[C@@H]2c2ccc(O)c(O)c2)[C@H](O)[C@H](O)[C@H]1O [Astilbin] | -0.0142 (inactive)
CC(C)C1=CC2=CC[C@@H]3[C@](C)(CCC[C@@]3(C)C(=O)O)[C@H]2CC1 [Abietic Acid] | 0.0466 (inactive)
CC(=O)C1=C(O)C=C2Oc3c(C(C)=O)c(O)c(C)c(O)c3C2(C)C1=O (stereo in doubt) [Usnic Acid] | 0.273 (inactive)
NC(=O)NCCC[C@H](N)C(=O)O [Citrulline] | -0.126 (inactive)
C/C=C/c1ccc(OC)cc1 [Trans-Anethole] | -0.146 (inactive)

Structure (SMILES) | inhibition of cell viability
C#C[C@]1(O)CC[C@H]2[C@@H]3CCc4cc(O)ccc4[C@H]3CC[C@@]21C [Ethynyl estradiol] | 0.639 (active)
C=C1CC[C@H](O)C/C1=C/C=C1\CCC[C@]2(C)[C@@H]([C@H](C)/C=C/[C@H](C)C(C)C)CC[C@@H]12 [Vitamin D2] | -0.0632 (inactive)
O=C(O)/C=C/CCCCCCCO [10-Hydroxy-2-decenoic acid] | 0.323 (inactive)
NCCCNCCCCNCCCN [Spermine] | -0.283 (inactive)
Cc1c(C(=O)NCCO)[n+]([O-])c2ccccc2[n+]1[O-] [Olaquindox] | 0.00372 (inactive)
OC[C@H]1O[C@@H](OCCc2ccc(O)cc2)[C@H](O)[C@@H](O)[C@@H]1O [Salidroside] | -0.0108 (inactive)
C=CC1=C(C)/C(=C/c2[nH]c(Cc3[nH]c(/C=C4\NC(=O)C(C)=C4C=C)c(C)c3CCC(=O)O)c(CCC(=O)O)c2C)NC1=O [Bilirubin] | 0.0432 (inactive)
CC(C)=CCC[C@](C)(O[C@@H]1O[C@H](CO[C@@H]2O[C@@H](CO)[C@H](O)[C@H]2O)[C@@H](O)[C@H](O)[C@H]1O)[C@H]1CC[C@]2(C)[C@@H]1[C@H](O)C[C@@H]1[C@@]3(C)CC[C@H](O[C@@H]4O[C@H](CO)[C@@H](O)[C@H](O)[C@H]4O[C@@H]4O[C@H](CO)[C@@H](O)[C@H](O)[C@H]4O)C(C)(C)[C@@H]3CC[C@]12C [Ginsenoside Rc] | -0.0382 (inactive)
NC(=O)CC[C@H](N)C(=O)O [L-Glutamine] | -0.0181 (inactive)
C=C[C@H]1CN2CC[C@H]1C[C@@H]2[C@@H](O)c1ccnc2ccc(OC)cc12 [Quinidine hydrochloride] | -0.217 (inactive)
Cc1cc2nc3c(=O)[nH]c(=O)nc-3n(C[C@H](O)[C@H](O)[C@H](O)COP(=O)(O)O)c2cc1C [Flavin mononucleotide] | 0.0137 (inactive)
O=c1oc2ccccc2c(O)c1Cc1c(O)c2ccccc2oc1=O [Dicumarol] | 0.308 (inactive)
COc1cc(C(C)=O)ccc1O [Acetovanillone] | 0.213 (inactive)
O=c1c(-c2ccc(O)cc2)coc2cc(O)ccc12 [Daidzein] | 0.0274 (inactive)
OCc1c[nH]c2ccccc12 [Indole-3-carbinol] | 0.0235 (inactive)
COc1ccc([C@@H]2CC(=O)c3c(O)cc(O)cc3O2)cc1O [Hesperetin] | -0.0748 (inactive)
C=CCc1ccc(O)c(-c2ccc(O)c(CC=C)c2)c1 [Honokiol] | 0.844 (active)
Cn1c(=O)c2nc[nH]c2n(C)c1=O [Theophylline] | -0.0544 (inactive)
